Measured values published in PMC4336329 (PLoS ONE, 2015).
About 14,000 (4.5%) of roughly 310,000 compounds showed an effect of 50% or more. The effect is printed as a negative number. What follows is part of a selection rich in strong results, with near analogues and random picks from the rest.

biological target: human ether-à-go-go-related gene (hERG) potassium channel (human, UniProt Q12809); test: primary screen, population patch clamp on CHO cells stably expressing hERG; higher = less effect of the substance
Sequence (Q12809 whole entry, looked up): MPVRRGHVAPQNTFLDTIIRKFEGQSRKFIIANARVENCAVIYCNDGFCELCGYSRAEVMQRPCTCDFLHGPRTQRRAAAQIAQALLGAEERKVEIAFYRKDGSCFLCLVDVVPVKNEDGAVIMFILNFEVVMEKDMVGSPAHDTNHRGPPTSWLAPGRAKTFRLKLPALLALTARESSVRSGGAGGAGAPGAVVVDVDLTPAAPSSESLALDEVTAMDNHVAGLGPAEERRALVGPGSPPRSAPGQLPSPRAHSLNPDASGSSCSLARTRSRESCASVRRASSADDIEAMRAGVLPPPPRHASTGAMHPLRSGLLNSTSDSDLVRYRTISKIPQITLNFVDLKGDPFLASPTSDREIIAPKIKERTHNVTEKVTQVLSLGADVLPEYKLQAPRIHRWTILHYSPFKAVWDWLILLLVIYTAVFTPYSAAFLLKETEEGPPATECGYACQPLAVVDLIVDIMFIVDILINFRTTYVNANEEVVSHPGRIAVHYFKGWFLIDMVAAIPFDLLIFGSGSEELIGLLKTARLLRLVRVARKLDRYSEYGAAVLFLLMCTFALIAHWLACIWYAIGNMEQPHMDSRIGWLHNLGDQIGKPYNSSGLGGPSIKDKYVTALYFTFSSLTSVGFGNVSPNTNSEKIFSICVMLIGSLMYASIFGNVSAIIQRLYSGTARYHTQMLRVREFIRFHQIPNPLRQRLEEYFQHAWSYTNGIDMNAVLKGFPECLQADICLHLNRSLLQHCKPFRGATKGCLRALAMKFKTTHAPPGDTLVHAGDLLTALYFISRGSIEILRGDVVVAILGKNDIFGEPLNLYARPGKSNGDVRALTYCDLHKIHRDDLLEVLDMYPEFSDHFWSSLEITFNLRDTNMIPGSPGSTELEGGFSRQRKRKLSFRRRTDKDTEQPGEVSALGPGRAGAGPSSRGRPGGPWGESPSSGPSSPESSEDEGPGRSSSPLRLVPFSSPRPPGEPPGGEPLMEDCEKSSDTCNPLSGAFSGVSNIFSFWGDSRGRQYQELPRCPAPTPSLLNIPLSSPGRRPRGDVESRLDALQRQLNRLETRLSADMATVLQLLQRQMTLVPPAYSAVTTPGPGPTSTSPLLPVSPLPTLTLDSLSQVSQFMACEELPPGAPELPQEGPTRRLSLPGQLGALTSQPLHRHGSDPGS
Procedure: Briefly, Chinese hamster ovary (CHO) cells stably expressing the hERG channel were dislodged from tissue culture flasks and dispensed into PPC plates. […] During the recording, background leak currents were estimated by a 100 ms step to -80 mV from an initial holding potential of -70 mV and subtracted from the subsequent current measurement. The campaign was conducted in two phases using slight differences in recording protocol. In the first phase, the initial voltage pulse used a 100 ms step to -30 mV from a holding potential of -70 mV, a 2 s conditioning step to +25 mV, and a 2 s test step to -30 mV. During the second phase of the screen, the potential during the conditioning step was raised to +45 mV. In both phases of the campaign, a secondary voltage pulse was applied using the same parameters as the second phase initial pulse. The initial and secondary pulses were applied in the absence of compound, and upon application of 1 μM and 10 μM test concentrations. […]
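Note: peak tail current of the secondary pulse compared with the same well before compound.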

Q: With `COc1ccc(CCN(C)Cc2ccncc2)cc1OC` as the compound, how does the “hERG current change (%, negative = inhibition) at 10uM” value read?
A: -27.2%

Q: With `Cc1ccc(S(=O)(=O)N2CCC(=O)N(CCOC(=O)Nc3cc(C)cc(C)c3)CC2)cc1` as the compound, how does the “hERG current change (%, negative = inhibition) at 10uM” value read?
A: -40.7%

Q: `Cc1ccc(OCC(O)Cn2c(N3CCOCC3)nc3c2c(=O)[nH]c(=O)n3C)cc1` (stereo not shown) was tested. Which “hERG current change (%, negative = inhibition) at 10uM” value did it give?
A: -16.1%

Q: With `Cc1occc1-c1nnc(SCC(=O)Nc2ccccc2)n1Cc1ccccc1` as the compound, how does the “hERG current change (%, negative = inhibition) at 10uM” value read?
A: -76.3%

Q: How did the “hERG current change (%, negative = inhibition) at 10uM” value turn out when `CC(=O)N1CCC2(CC1)CC(=O)c1cc(OCC(=O)NCc3ccc(C)cc3)ccc1O2` was run?
A: -21.3%

Q: For `CCN(CC(=O)Nc1c(F)cccc1F)C(=O)c1cccc(-n2cccc2)c1`, which “hERG current change (%, negative = inhibition) at 10uM” value is on record?
A: -27.1%

Q: For `COc1ccc2nc(N3CCCC(C(=O)NCCCN4CCN(C)CC4)C3)sc2c1` (stereo not shown), which “hERG current change (%, negative = inhibition) at 10uM” value is on record?
A: 1.67%

Q: For `O=C(NCCc1ccccc1Cl)C1CCC(=O)N(Cc2ccc(Cl)cc2)C1` (stereo not shown), which “hERG current change (%, negative = inhibition) at 10uM” value is on record?
A: -56.8%

Q: For `COc1cc2c(-c3ccc4[nH]ccc4c3)c(-c3ccc(C#N)cc3)oc(=O)c2cc1OC`, which “hERG current change (%, negative = inhibition) at 10uM” value is on record?
A: 20.9%

Q: With `COc1ccc(-c2nc(CN3CCCCC3CCc3ccccn3)c(C)o2)cc1` (stereo not shown) as the compound, how does the “hERG current change (%, negative = inhibition) at 10uM” value read?
A: -90.7%

Q: `c1coc(CSc2ncnc3c2oc2ccccc23)c1` was tested. Which “hERG current change (%, negative = inhibition) at 10uM” value did it give?
A: 13.9%

Q: With `Cc1cc(N(C)C)c(C#N)c(N2CCCCC2)n1` as the compound, how does the “hERG current change (%, negative = inhibition) at 10uM” value read?
A: -4.92%

Q: `CN(CC(=O)Nc1ccccc1Cl)C(=O)c1ccc(COc2ccccc2)cc1` was tested. Which “hERG current change (%, negative = inhibition) at 10uM” value did it give?
A: -12.9%

Q: Which “hERG current change (%, negative = inhibition) at 10uM” value does the source give for `O=C1OC(c2ccccc2)=C/C1=C/N1CCOCC1` here?
A: 2.28%

Q: Which “hERG current change (%, negative = inhibition) at 10uM” value does the source give for `COCCCN1C(=O)C(=O)/C(=C(/O)c2ccccc2)C1c1ccc(N(C)C)cc1` (stereo not shown) here?
A: 12.8%

Q: `CCOC(=O)N1CCN(c2cccc(C)c2C)CC1` was tested. Which “hERG current change (%, negative = inhibition) at 10uM” value did it give?
A: -2.36%

Q: With `CC(=O)c1ccc(OCC(O)CN2CCN(S(=O)(=O)c3cccc(Br)c3)CC2)cc1` (stereo not shown) as the compound, how does the “hERG current change (%, negative = inhibition) at 10uM” value read?
A: 22.8%

Q: `CCCN(CCC)CCCNC(=O)c1cn(CC)c2ccc(S(=O)(=O)N(C)C3CCCCC3)cc2c1=O` was tested. Which “hERG current change (%, negative = inhibition) at 10uM” value did it give?
A: -74.3%

Q: For `CC(C)n1cnnc1SCC(=O)Nc1cccc(S(=O)(=O)N(C)c2ccccc2)c1`, which “hERG current change (%, negative = inhibition) at 10uM” value is on record?
A: -12.4%

Q: With `O=C(c1nn(Cc2ccccc2)c(=O)c2ccccc12)N1CCN(c2ccccn2)CC1` as the compound, how does the “hERG current change (%, negative = inhibition) at 10uM” value read?
A: -66.3%

Q: With `COc1ccc(CC2(CO)CCN(S(=O)(=O)c3c(C)nn(C)c3Cl)CC2)cc1` as the compound, how does the “hERG current change (%, negative = inhibition) at 10uM” value read?
A: 14.7%

Q: With `COc1ccc(NC(=O)CN2C(=O)NC(c3ccccc3)(c3ccccc3)C2=O)cc1` as the compound, how does the “hERG current change (%, negative = inhibition) at 10uM” value read?
A: -55%

Q: With `COc1cccc(CN(C)CC(=O)NCc2ccc(F)cc2)c1OC` as the compound, how does the “hERG current change (%, negative = inhibition) at 10uM” value read?
A: 6.98%

Q: `COc1ccc(CNC(=O)[C@H](Cc2ccccc2)NC(=O)C2CCN(C(=O)[C@H](C)N)CC2)cc1` was tested. Which “hERG current change (%, negative = inhibition) at 10uM” value did it give?
A: -2.78%

Q: For `Cc1ccc(CNC(=O)C2CCC(=O)N(CCc3ccccc3)C2)s1` (stereo not shown), which “hERG current change (%, negative = inhibition) at 10uM” value is on record?
A: -25.7%

Q: For `Cc1ccc2c(c1)N(C(=O)CCC(=O)NCCCN1CCN(C)CC1)CC(C)O2` (stereo not shown), which “hERG current change (%, negative = inhibition) at 10uM” value is on record?
A: 9.95%

Q: With `O=C(c1ccco1)N1CCN(Cc2csc(-c3ccccc3Cl)n2)CC1` as the compound, how does the “hERG current change (%, negative = inhibition) at 10uM” value read?
A: -64.9%

Q: Which “hERG current change (%, negative = inhibition) at 10uM” value does the source give for `CN(C)S(=O)(=O)c1ccc(C(=O)OCC(=O)NCc2ccco2)cc1` here?
A: 11.6%

Q: How did the “hERG current change (%, negative = inhibition) at 10uM” value turn out when `CC1CCN(C(=O)C(NS(=O)(=O)c2cccc3nsnc23)C(C)C)CC1` (stereo not shown) was run?
A: -5.48%

Q: For `CCOC(=O)c1c(C)sc2c1N(C(=O)CCl)c1cc(Cl)ccc1S2`, which “hERG current change (%, negative = inhibition) at 10uM” value is on record?
A: -3.3%

Q: Which “hERG current change (%, negative = inhibition) at 10uM” value does the source give for `Cc1cc(=O)oc2cc(OCC(=O)NC3CC(C)(C)NC(C)(C)C3)ccc12` here?
A: -34.2%

Q: Which “hERG current change (%, negative = inhibition) at 10uM” value does the source give for `O=C(O)CCC(NS(=O)(=O)c1ccc(N2CCCC2=O)cc1)C(=O)O` (stereo not shown) here?
A: -7.11%

Q: For `O=C(N/N=C/c1ccc(O)c(O)c1O)/C(=C/c1ccc([N+](=O)[O-])cc1)NC(=O)c1ccccc1`, which “hERG current change (%, negative = inhibition) at 10uM” value is on record?
A: 12.4%

Q: For `Cc1cccc(N(CC(=O)NCCC2=CCCCC2)S(C)(=O)=O)c1C`, which “hERG current change (%, negative = inhibition) at 10uM” value is on record?
A: -22.8%

Q: How did the “hERG current change (%, negative = inhibition) at 10uM” value turn out when `CCOC(=O)CNC(=S)N(Cc1ccccc1)Cc1cccs1` was run?
A: -17.3%

Q: `CCOC(=O)C1(CCOc2ccccc2)CCN(Cc2ccc(C#CCCO)cc2)CC1` was tested. Which “hERG current change (%, negative = inhibition) at 10uM” value did it give?
A: -53.3%

Q: How did the “hERG current change (%, negative = inhibition) at 10uM” value turn out when `CCn1c(N2CCN(C(=O)NC3CCCCC3)CC2)nc2ccccc21` was run?
A: -32.5%

Q: With `CCOC(=O)c1cc(-c2ccccc2)nn1CC1CC(c2ccc(Cl)cc2)=NO1` (stereo not shown) as the compound, how does the “hERG current change (%, negative = inhibition) at 10uM” value read?
A: -16.2%

Q: `Cc1cc(C(=O)NNC(=O)c2cccs2)c(C)o1` was tested. Which “hERG current change (%, negative = inhibition) at 10uM” value did it give?
A: 7.06%

Q: How did the “hERG current change (%, negative = inhibition) at 10uM” value turn out when `Cc1cccc(-c2nsc(SCC(=O)Nc3cc(C)on3)n2)c1` was run?
A: 16.1%

Q: `CC(NC(=O)COC(=O)c1ccc(N(C)C)cc1)c1ccccc1` (stereo not shown) was tested. Which “hERG current change (%, negative = inhibition) at 10uM” value did it give?
A: 3.44%

Q: With `CCOc1ccccc1N1CCN(Cc2cc3c(cc2[N+](=O)[O-])OCO3)CC1` as the compound, how does the “hERG current change (%, negative = inhibition) at 10uM” value read?
A: -20.6%

Q: With `O=C1c2ccccc2-c2c1cccc2C(=O)N1CCN(C(=O)c2ccco2)CC1` as the compound, how does the “hERG current change (%, negative = inhibition) at 10uM” value read?
A: -71.1%

Q: With `CCc1cc(=O)oc2cc(C)cc(OC(C)C(=O)NCCN3CCOCC3)c12` (stereo not shown) as the compound, how does the “hERG current change (%, negative = inhibition) at 10uM” value read?
A: 4.16%

Q: How did the “hERG current change (%, negative = inhibition) at 10uM” value turn out when `CCN(CC)CCNC(=O)c1ccc(Sc2ccc(Cl)cc2)c(NC(C)=O)c1` was run?
A: -61.7%

Q: How did the “hERG current change (%, negative = inhibition) at 10uM” value turn out when `O=C1COc2ccc(C(=O)c3ccccc3C(=O)NCc3ccccc3)cc2N1` was run?
A: -5.41%

Q: With `CC1CCCCN1Cc1c(O)ccc2c(=O)c(-c3nc4ccccc4s3)coc12` (stereo not shown) as the compound, how does the “hERG current change (%, negative = inhibition) at 10uM” value read?
A: -48%

Q: `COC(=O)C1=C(c2ccccc2)C[C@@H]2CC[C@H]1N2C(=O)NCc1cccc2ccccc12` was tested. Which “hERG current change (%, negative = inhibition) at 10uM” value did it give?
A: -12.2%

Q: With `CCCC(=O)C1=C(O)C(C(=O)OC)C(C)(C)CC1=N` (stereo not shown) as the compound, how does the “hERG current change (%, negative = inhibition) at 10uM” value read?
A: 19.9%

Q: For `CCC(C)c1ccc(NC(=S)NC(C)C2CCCO2)cc1` (stereo not shown), which “hERG current change (%, negative = inhibition) at 10uM” value is on record?
A: -6.84%

Q: `COc1ccc(/C=N/Nc2nnc(Cc3ccccc3)c(=O)[nH]2)cc1OC` was tested. Which “hERG current change (%, negative = inhibition) at 10uM” value did it give?
A: -61.4%

Q: How did the “hERG current change (%, negative = inhibition) at 10uM” value turn out when `O=C(CCC(=O)N1CCN(c2ccc(O)cc2)CC1)c1ccc(Br)cc1` was run?
A: -44.4%

Q: For `CC(C)C(C(=O)Nc1ccccc1F)N1C(=O)c2ccccc2C1=O` (stereo not shown), which “hERG current change (%, negative = inhibition) at 10uM” value is on record?
A: -3.78%

Q: With `CCCCc1c(O)nc(SCC(=O)NCCc2ccc(OC)c(OC)c2)[nH]c1=O` as the compound, how does the “hERG current change (%, negative = inhibition) at 10uM” value read?
A: -0.0252%

Q: For `CCCC(=O)Nc1sc(C)c(C)c1C#N`, which “hERG current change (%, negative = inhibition) at 10uM” value is on record?
A: 2.9%
